16 molecules from PubChem BioAssay (NCI) can be followed below.

About 83,000 compounds went through this panel and 20% of them were active in at least one assay; those are over-represented in the sample as a whole.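 Note: values are percent growth. 100 is the growth of untreated cells, values between 100 and 0 indicate rising inhibition; between -100 and 0 indicates cell death.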 A number with no mark means an inactive call. Active and inactive are the calls of the source. Rule for the calls: active = growth percent below 10; inactive = the rest.

Common to all, as to experiment: NCI-60 one-dose screen, 48 h (100 = growth as untreated, 0 = no growth, -100 = all killed)
Common to all, as to conditions: 10 µM unless noted

Test [1] concerns DU-145 prostate.
For test [2], the system named is MALME-3M melanoma.
The test system of test [3] is MDA-MB-231 breast.
The test system of test [4] is RXF 393 renal.
The test system of test [5] is SF-268 CNS.
Test [6] has as its system SF-539 CNS.
In test [7] the test system is UACC-257 melanoma.
Test [8] deals with M14 melanoma.
Test [9] concerns SF-295 CNS.
The subject of test [10] is K-562 leukemia.

As to `O=P(N1CC1)(N1CC1)N1CCc2ccccc21`, the growth was 112% in test [1]; 109% in [2]; 104% in [3]; 109% in test [4]; 103% in test [5]; 105% in [6]. In addition, the figures for the growth in test [7] and in test [8] were 110% and 104%, respectively.
Consider `COC(=O)CCC1=C(C)c2cc3[n-]c(cc4nc(cc5[n-]c(cc1n2)c(CCC(=O)OC)c5C)C=C4C)cc3C.[Cd+2]`, for which the growth in [1] is 9.35% (active); in test [2] it was 20.5%; in [3], 34.9%; in test [4], 65.7%; in test [5], 11.6%; in test [9], 61.9%. In addition, the growth in [6] was 62.2%; in [7], 78.7%; in [8], 57.9%.
`Cc1c2cc(Cl)c3ccccc3c2c[n+]2ccccc12`: the growth is 78.3% in test [1]; -16.2% (active) in test [2]; 82.5% in test [3]; -36.3% (active) in [5]; 18.3% in test [9]; 26.3% in test [6]. The growth in [8] was 47.5%.
In the case of `CC(=O)O[C@H]1CC[C@]2(C)[C@H]3CC[C@]4(C)[C@@H](OC(C)=O)CC[C@H]4[C@@H]3[C@@H](C)[C@]2(O)C1`, the growth in [1] is 107%; in test [10], 85.1%; in [3], 108%; in test [4], 114%; in test [5], 112%; in [6], 99.6%. The figures for the growth in test [7] and in test [8] were 127% and 109%, respectively.
On to `NC(=Nc1ccccc1)N[N+](=O)[O-]`, for which the growth was 111% in test [1]; 103% in [2]; 115% in test [3]; 95.2% in [4]; 102% in [5]; 113% in test [9]. The growth in test [7] was 112%; in [8], 99.9%.
For the molecule `O=C(O)C(Cl)(Cl)C(F)(F)F`, the growth in [1] was 108%; in test [2] it was 105%; in [3], 102%; in test [5] it was 99.3%; in test [9], 99.9%; in test [6] it was 102%. The growth in test [7] and in test [8] was 105% throughout.
Take `COC(=O)[C@@H](NC(=O)c1cn(CCC2CCCCC2)c2ccccc12)C(C)(C)C`: the growth in test [1] was 81.7%; in test [2], 106%; in test [3] it was 70.1%; in test [4], 83.9%; in test [5] it was 68.5%; in test [9], 60.2%. Also, the growth is 88.1% in test [6], 73% in test [7] and 59.4% in test [8].
As to `Cc1ccc(C(=O)NCCCOc2ccc(N3C(N)=NC(N)=NC3(C)C)cc2Cl)cc1S(=O)(=O)F`, the growth was 126% in [1]; 70.4% in [2]; 98.6% in [3]; 54.3% in test [5]; 111% in [9]; 54.1% in test [6]. Besides, the growth in [8] is 76.7%.
With `COc1cccc2c1c(C(=O)C(=O)Nc1ccn[nH]1)cn2Cc1ccc(F)cc1`, the growth in test [1] is 104%; in test [2], 112%; in [3], 109%; in test [4] it was 99.8%; in test [5], 100%; in test [9] it was 143%. For the same molecule, the growth in [6] was 99.5%; in [7] it was 104%; in test [8], 101%.
`COc1ccc(/C=C/c2cc(OC)c(OC)c(OC)c2)cc1NC(=O)/C=C/c1ccc(F)cc1`: the growth was 10.1% in test [1]; 42.7% in test [2]; 56.1% in test [3]; -19.1% (active) in test [4]; 45.2% in test [5]; -2.11% (active) in test [9]. Besides, the values for the growth in [6], in test [7] and in [8] were -0.885% (active), 59.3% and 13.4%, respectively.
Take `CC1(C)N=C(N)N=C(N)N1c1ccc(CCC(=O)Nc2ccc(S(=O)(=O)F)cc2)c(Cl)c1`: the growth in [1] is 40.2%; in test [2] it was 83.1%; in test [3], 51.7%; in test [5] it was 28.1%; in test [9], 30%; in [6] it was 11.9%. Also, the growth in test [8] is 23.4%.
On to `Cc1cc(NC(=O)NCc2ccc(N3C(N)=NC(N)=NC3(C)C)cc2)ccc1S(=O)(=O)F`, for which the growth in test [1] was 42.7%; in test [2], 56.9%; in test [3] it was 58.5%; in [5] it was 31.6%; in test [9], 27.9%; in test [6], 19.5%. The growth in test [8] is 29.5%.
Consider `COc1ccc(/C=C\c2cc(OC)c(OC)c(OC)c2)cc1NC(=O)/C=C/c1cc(OC)c(OC)c(OC)c1`, for which the growth in [1] is 95.2%; in [2], 58%; in test [3] it was 63.9%; in test [4], 1.99% (active); in test [5], 61.1%; in test [9], 12.5%. Further, the growth in test [6] was 44.5%; in [7] it was 70.6%; in test [8], 31.6%.
As to `Nc1ccc(OCCNS(=O)(=O)c2cccc(S(=O)(=O)F)c2)c(Cl)c1`, the growth is 95.1% in test [10]; 86.2% in [2]; 100% in [3]; 102% in test [5]; 89.2% in [9]; 93.5% in test [6]. Further, the growth in test [7] is 75.4%; in test [8], 97.3%.
Take `O=C(N/N=C\c1ccc(N(CCCl)CCCl)cc1)c1cccc([N+](=O)[O-])c1`: the growth in [1] is 85.9%; in test [2], 100%; in [3], 89.2%; in [4] it was 98.5%; in test [5], 76.7%; in test [9] it was 88.4%. In addition, the growth is 81% in [6], 92.7% in [7] and 110% in [8].
For `COc1ccc(/C=C\c2cc(OC)c(OC)c(OC)c2)cc1NC(=O)/C=C/c1ccc(OC)c(OC)c1`, the growth is 15.9% in test [1]; 51.7% in [2]; 58.6% in [3]; -15.1% (active) in test [4]; 41.7% in test [5]; 5.37% (active) in test [9]. Moreover, the growth is 2.69% (active) in [6], 73.9% in test [7] and 23.4% in test [8].
